Data as given in PubChem BioAssay AID1159580 (chemical genetic matrix, 2015).
Values joined by “and” are separate entries in the source; they are usually repeats but may differ in a detail not shown here. Equal values may be shown once. Screen size: about 5,500 compounds; about 2,000 (36%) were called active. Another 18% or so got no clear call; they are omitted. Cut-off read from the data, not from the text of the source: active = normalized growth mostly below about 0.91 (no sharp cut-off); inconclusive = no clear call, values can overlap the other calls; inactive = mostly above about 0.92. The list shows a part of the results.

Test: chemical genetic growth profiling, strain panel (AID 1159580);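 note: tested at 20 µM; growth read once vehicle control cultures reached saturation at 30 °C; 1 = growth at the plate median or of vehicle wells; lower values mean less growth of the strain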
Details: S. cerevisiae deletion strains, growth OD

Measured: normalized growth

c1ccc(CC2=NCCN2)cc1
active: locus YCL029C, strain bik1, hits give low values 0.887 | locus YDL185W, strain tfp1, hits give low values 0.816 | locus YDR101C, strain arx1, hits give low values 0.903 | locus YDR318W, strain mcm21, hits give low values 0.893 | locus YDR388W, hits give low values 0.923 | locus YDR502C, strain sam2, hits give low values 0.91 | locus YER155C, strain BEM2, hits give low values 0.891 | locus YGL078C, strain dbp3, hits give low values 0.806 | locus YHR079C, strain IRE1 (second series), hits give low values 0.865 | locus YHR094C, strain hxt1, hits give low values 0.9 | locus YHR200W, strain rpn10, hits give low values 0.91 | locus YIL125W, strain kgd1, hits give low values 0.787 | locus YIR030C, strain dcg1, hits give low values 0.899 | locus YJL168C, strain set2, hits give low values 0.915
inactive: locus YAL013W, strain DEP1, hits give low values 1.01 | locus YAL021C, strain ccr4, hits give low values 1.01 | locus YAL026C, strain drs2, hits give low values 1.03 | locus YAL030W, strain snc1, hits give low values 1.01 | locus YBL061C, strain skt5, hits give low values 1.01 | locus YBR009C, strain hhf1, hits give low values 0.998 | locus YBR021W, strain FUR4, hits give low values 0.861 | locus YBR023C, strain chs3, hits give low values 1.01 | locus YBR171W, strain sec66, hits give low values 1.03 | locus YBR229C, strain ROT2, hits give low values 0.983 | locus YBR231C, strain swc5, hits give low values 1.01 | locus YBR279W, strain paf1, hits give low values 1.01 | locus YCL011C, strain gbp2, hits give low values 1.02 | locus YCL016C, strain dcc1, hits give low values 1 | locus YCL061C, strain MRC1, hits give low values 1.02 | locus YCL069W, strain vba3, hits give low values 1.03 | locus YCR088W, strain abp1, hits give low values 1.01 | locus YDL005C, strain med2, hits give low values 1.02 | locus YDL035C, strain GPR1, hits give low values 0.963 | locus YDL040C, strain nat1, hits give low values 1 | locus YDL074C, strain BRE1, hits give low values 1 | locus YDL101C, strain DUN1, hits give low values 0.987 | locus YDL134C, strain PPH21, hits give low values 0.99 | locus YDL192W, strain arf1, hits give low values 0.952 | locus YDR001C, strain nth1, hits give low values 1.01 | locus YDR069C, strain doa4, hits give low values 1 | locus YDR137W, strain rgp1, hits give low values 1.03 | locus YDR150W, strain NUM1, hits give low values 0.983 | locus YDR159W, strain sac3, hits give low values 0.977 | locus YDR162C, strain NBP2, hits give low values 0.967 | locus YDR195W, strain ref2 1.02 | locus YDR297W, strain sur2, hits give low values 1.01 | locus YDR334W, strain swr1, hits give low values 1.02 | locus YDR335W, strain msn5, hits give low values 1 | locus YDR392W, strain spt3, hits give low values 0.933 | locus YEL003W, strain gim4, hits give low values 1.01 | locus YEL037C, strain rad23, hits give low values 1.02 | locus YEL061C, strain CIN8 (second series), hits give low values 1.01 | locus YEL061C, strain CIN8, hits give low values 0.987 | locus YER015W, strain faa2, hits give low values 1.01 | locus YER016W, strain bim1, hits give low values 1.04 | locus YER110C, hits give low values 0.929 | locus YER111C, strain swi4, hits give low values 1.02 | locus YER155C, strain BEM2 (second series), hits give low values 1.02 | locus YER167W, strain BCK2, hits give low values 0.939 | locus YFR010W, strain ubp6, hits give low values 1.01 | locus YGL086W, strain mad1, hits give low values 0.955 | locus YGL167C, strain pmr1, hits give low values 1.02 | locus YGL173C, strain kem1, hits give low values 0.998 | locus YGL227W, strain vid30, hits give low values 1.03 | locus YGL240W, strain doc1, hits give low values 0.97 | locus YGL248W, strain PDE1, hits give low values 0.996 | locus YGL253W, strain hxk2, hits give low values 1.01 | locus YGR078C, strain PAC10, hits give low values 0.988 | locus YGR135W, strain pre9, hits give low values 0.937 | locus YGR229C, strain SMI1, hits give low values 1.01 | locus YGR252W, strain gcn5, hits give low values 0.898 | locus YHR013C, strain ard1, hits give low values 1.02 | locus YHR027C, strain rpn1, hits give low values 1.02 | locus YHR030C, strain SLT2, hits give low values 0.976 and 0.967 | locus YHR079C, strain IRE1, hits give low values 0.961 | locus YHR129C, strain ARP1, hits give low values 0.958 | locus YHR142W, strain chs7, hits give low values 1.02 | locus YIL066C, strain RNR3, hits give low values 0.987 | locus YIL073C, strain SPO22, hits give low values 1.01 | locus YJL092W, strain hpr5, hits give low values 1.01 | locus YJL095W, strain BCK1 (second series), hits give low values 1.01 | locus YJL095W, strain BCK1, hits give low values 1.01 and 0.968 | locus YJL115W, strain asf1, hits give low values 1.02 | locus YJL129C, strain trk1, hits give low values 1.03 | locus YJL134W, strain LCB3, hits give low values 0.969 | locus YJL154C, strain vps35, hits give low values 1.01 | locus YJL164C, strain tpk1, hits give low values 1.02 | locus YJL166W, strain qcr8, hits give low values 1.03 | locus YJL187C, strain SWE1 (second series), hits give low values 0.988 | locus YJL187C, strain SWE1, hits give low values 1.02 | locus YJR043C, strain POL32, hits give low values 0.939 | locus YJR066W, strain TOR1, hits give low values 0.935
